Source: PubChem BioAssay (National Center for Advancing Translational Sciences (NCATS))
Sampled rows, rich in hits. Any-hit rate of the full collection: about 15%.
HCV inh: blocks hepatitis C virus; Potency, µM (doses to about 41.8 µM), without a hit: top-dose activity change, negative = inhibition, usual class: inhibitors; Huh7.5.1 HCVcc-Cre infection, luciferase reporter, 44 h; AID 651820; 3.4% of 340,000 active; further: potency means the concentration at half of the fitted maximal effect; on the % scale 0 is the no-effect control and ±100 the full control effect
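HCVcc-Cre virus at an moi near 0.5 was added right after compound to cells cultured 4 h from seeding (1,000 cells/well). Luciferase activity was determined 44 h later, 15 min after substrate addition at RT.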
HCMV inh: inhibitors of human cytomegalovirus. 4.5% of 410,000 active. HFF cells, HCMV-luciferase reporter, 72 h; stronger effect = lower value. activity change, negative = inhibition, % at 57.5 µM. AID 1259415; in the data active means activity change below about -60%; inconclusive means no clear call, values can overlap the other calls; inactive means above about -39%; further: on the % scale 0 is the no-effect control and ±100 the full control effect
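Human foreskin fibroblasts infected with luciferase-reporter HCMV at MOI 1 PFU/cell, compounds at two doses. Luciferase measured 72 h post infection; normalized to buffer-only basal and Salinomycin (10uM) controls.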
Pf growth 48h: inhibits P. falciparum growth in the first generation, 48 h | Potency, µM (titrated, usually from 28.7 µM), for the others: at the highest dose activity change, negative = inhibition, most hits filed as inhibitors | P. falciparum luciferase growth in erythrocytes, 48 h | AID 504832 | 5.9% of 310,000 active; further: potency means the concentration at half of the fitted maximal effect; on the % scale 0 is the no-effect control and ±100 the full control effect
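Erythrocytes infected with P. falciparum carrying an integrated firefly luciferase reporter (2% hematocrit, 0.1% parasitemia final) were exposed to compounds in RPMI 1640 with 0.5% Albumax at 37 C, 5% CO2. Growth inhibition was scored as reduced luminescence.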
Pf growth 96h: P. falciparum growth inhibition at 96 hour, primary screen for plastid delayed-death inhibitors; P. falciparum luciferase reporter growth, 96 h; Potency, µM (top dose mostly 28.7 µM), for the others: at the highest dose activity change, negative = inhibition, usual class: inhibitors; 6.9% of 320,000 active; further: potency means the concentration at half of the fitted maximal effect; on the % scale 0 is the no-effect control and ±100 the full control effect
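Delayed-death screen, second-generation endpoint: infected erythrocytes, 2% hematocrit, 0.05% parasitemia final; 96 hours at 37 C, 5% CO2; luciferase detection reagent; luminescence decrease equals reduced growth.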
SARS PLpro yeast: inhibitors of SARS-CoV papain-like protease in yeast | S. cerevisiae expressing SARS-CoV PLpro, growth rescue | 0.19% of 330,000 active | Potency, µM (top dose mostly 32.9 µM), for inactives: top-dose activity, positive = growth rescue, usual class: activators; calls by dose curve; further: potency means the concentration at half of the fitted maximal effect; 0% is about no effect; nearly all actives have a fitted effect of over 55% in size
Sm TGR inh: blocks Schistosoma mansoni thioredoxin glutathione reductase; Q962Y6; purified TGR, DTNB reduction, TNB absorbance 405 nm; Potency, µM (highest dose often 114 µM), without a hit: at the top dose activity change, negative = inhibition, usual class: inhibitors; 3% of 360,000 active; AID 485364; further: potency means the concentration at half of the fitted maximal effect; on the % scale 0 is the no-effect control and ±100 the full control effect; nearly all actives have a fitted effect of over 60% in size
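Kinetic colorimetric format: TGR-catalysed, NADPH-driven DTNB reduction monitored via TNB absorbance. Enzyme dispensed at 20 nM; compound exposure 15 min at room temperature before reaction start.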
Starred values were filed as active, the others as inactive; ? = inconclusive; · = no result given; [ ] = remark or other dose. Unless noted, the call rests on the fitted dose curve; in most records, active means well fitted curve in the direction sought with a large enough effect; inconclusive means small, poorly fitted or top-dose-only effect, or another doubt; inactive means no such curve, though single readings can be large; an effect the other way counts as inactive or inconclusive.

SMILES	HCV inh	HCMV inh	Pf growth 48h	Pf growth 96h	SARS PLpro yeast	Sm TGR inh
Cc1nc(-c2ccc(S(=O)(=O)Nc3ccc(Br)cc3F)cc2)co1	5%	?	11%	-2%	6%	-6%
O=C(NCc1ccccc1F)Nc1ccc([N+](=O)[O-])cc1	-26%	?	-5%	13µM*	1%	9%
CCCn1c(NCc2cccc(OC)c2O)nc2ccccc21	?	44	12µM*	107%	-4%	-1%
O=C(Nc1cccc(F)c1)N1CCCC(CNS(=O)(=O)Cc2ccccc2)C1 (centres undefined)	10%	-34	9%	5.2µM*	1%	7%
O=C1c2ccccc2C(Nc2ccc(S(=O)(=O)N3CCOCC3)cc2)N1c1ccccn1 (centres undefined)	?	9	·	7.4µM*	-5%	-2%
COc1ccc(C(=O)Cn2c(NCCO)nc3ccccc32)cc1	10%	-32	1%	?	0%	-1%[57.1 µM]
CC1=Nc2cc(C(=O)N3CCCC3)ccc2Sc2ccc(C)cc21	1%	-4	9.3µM*	?	-1%	-31%
Oc1ccc(C=NNC(=S)Nc2cccnc2)nc1	?	-69*	·	·	·	·
O=c1c2ccccc2sn1-c1ccc(F)cc1	?	?	10µM*	?	3%	-15%
Nc1nc(CN2CCN(Cc3ccccc3)CC2)nc(N2CCCc3ccccc32)n1	-4%	?	?	-3%	-3%	-15%
COc1ccccc1CNC(=O)COC(=O)Cn1cnc2c1c(=O)n(C)c(=O)n2C	·	1	·	·	·	·
O=C(CSc1nnc(-c2ccc(O)cc2)o1)NNC(=O)c1ccncc1	17%	-17	18%	51%	3%	-9%
Cc1nn(C)c(C)c1CN(C)S(=O)(=O)c1ccc(F)cc1	?	-34	6%	-10%	12%	-5%
Cc1ccc(S(=O)(=O)N2CCOCC2)cc1C(=O)O	15%	3	7%	·	7%	0%
O=S(=O)(NCc1ccco1)c1ccc2c(c1)Cc1ccccc1-2	-71%	-5	?	63%	-1%	7.9µM*
Cc1ccc(-c2nnc(Nc3cccc(Cl)c3)c3ccccc23)cc1S(=O)(=O)NCC1CCCO1 (centres undefined)	·	-65*	·	·	·	-35%
COC(=O)[C@]12CCCCC=C1N(Cc1cccc3ccccc13)C(=O)[C@H](CC(=O)NCc1ccccc1)C2	·	26	·	·	·	·
Cn1c(SCC(=O)Nc2ccc3c(c2)OCCO3)nnc1-c1ccncc1	2%	1	6%	-2%	2%	-1%
O=C(Cc1ccc(F)cc1)OCN1C(=O)c2ccccc2C1=O	9%	9	?	15µM*	-2%	-17%
CCOC(=O)c1[nH]c(C(=O)O)c(CCC(=O)OC)c1C	23%	-2	1%	12µM*	-1%	5%
Cc1ccc2nc3c(cc2c1)c(NC(=O)C(C)(C)C)nn3CC(C)C	?	-19	13µM*	1µM*	-1%	-12%
Nc1nc(NCCO)nc(NC2CCCCC2)c1[N+](=O)[O-]	-19%	?	·	5.2µM*	1%	-7%
Cc1ccc(NC(=O)Cn2ccn(Cc3ccc(Cl)cc3)c(=O)c2=O)cc1C	·	-12	·	·	·	3%
N#CC1=C(N)N2C(=C(C#N)C1c1ccc(Br)cc1)Nc1ccccc12 (centres undefined)	6.3µM*	-100*	?	9.3µM*	-10%	-3%
O=S(=O)(c1c(Cl)sc(Cl)c1Br)N1CCCC1	-4%	-34	?	12µM*	-3%	7%
SMILES	HCV inh	HCMV inh	Pf growth 48h	Pf growth 96h	SARS PLpro yeast	Sm TGR inh
COC(=O)c1ccccc1NC(=O)[C@@H]1CCC(=O)N1C1OC(=O)c2c1ccc(OC)c2OC (some centres undefined)	-5%	19	24%	-10%	-4%	4%
O=c1cccc2n1Cc1cc3ccccc3nc1-2	1%[8.37 µM]	103	181%	189%	-9%	-4%
CC(C)(C)c1ccc(S(=O)(=O)N2CCN(CC(=O)N3CC(=O)Nc4ccccc43)CC2)cc1	-6%	-2	12µM*	?	-1%	?
COc1cc(C(=O)Nc2ccc(Cl)c(C(F)(F)F)c2)cc(OC)c1OC	14µM*	-7	13µM*	-9%	-55%	-2%
CCOC(=O)C1=C(C)N(CCCC(=O)NCc2ccc3c(c2)OCO3)C(=O)NC1c1ccc(Br)cc1 (centres undefined)	6%	-22	-29%	?	18%	-12%
Nc1ccc(C2(c3ccc(N)cc3)c3ccccc3-c3ccccc32)cc1	8.9µM*	-91*	7%	34%	-11%	7%
CCN(CC)CCN1C(=O)C(=O)/C(=C(/O)c2ccc(C)cc2)C1c1ccncc1 (centres undefined)	16%	·	20%	?	4%	-15%
O=S(=O)(c1cccs1)N1CCN(Cc2cccc(F)c2)CC1	9%	7	30%	41%	?	-13%
N#CC1(NC(=O)CSc2nc3ccc([N+](=O)[O-])cc3s2)CCCCC1	?	-81*	5.2µM*	?	2%	-9%
O=c1[nH]c2ccc(NCc3ccccc3OCc3ccc(Cl)cc3)cc2[nH]1	?	-73*	-18%	?	-2%	?
Cc1cccc(Nc2nc(Nc3cccc(C)c3)nc(N3CCOCC3)n2)c1	·	-15	·	·	·	-1%
C/C(=N/Nc1nc(-c2ccccc2)cc(-c2ccccc2)n1)c1ccc(N)cc1	-17%	·	?	?	-50%	-11%
O=C(CCNS(=O)(=O)c1ccccc1)N1CCN(C(c2ccccc2)c2ccccc2)CC1	·	-11	?	5.9µM*	-4%	-25%
O=C(CSc1ncccc1-c1nc2ccccc2[nH]1)NCc1ccco1	17%	58	37%	1%[5.75 µM]	-5%	13µM*
COc1ccc(CN2C(=O)CNC2=S)cc1	11%	?	21%[0.00184 µM]	-6%	-1%	2%
CN(C)CC/C=C1\c2ccccc2Sc2ccc(Cl)cc21	?	-7	15µM*	13µM*	3%	-7%
O=C(Nc1nc(-c2cccs2)cs1)c1cccc(S(=O)(=O)N2CCCCCC2)c1	11µM*	95	-21%	·	5%	5%
CCCc1cc(=O)[nH]c(SCC(=O)CSc2nc(CCC)cc(=O)[nH]2)n1	8%	-6	5%	-20%	3%	-29%
Cc1oc(-c2ccc(C(=O)NCc3ccccc3)cc2)nc1CS(=O)(=O)c1ccccc1	·	0	·	·	·	-29%
